Lassa entry inh – qHTS for Inhibitors of binding or entry into cells for Lassa Virus | Lassa virus pseudotype entry inhibition, cell reporter | Potency, µM (highest dose often 37.9 µM), for inactives: top-dose activity change, negative = inhibition, most hits filed as inhibitors | actives 1.2% (n = 300,000); calls by dose curve; tested in HEK293 cells; further: potency means the concentration at half of the fitted maximal effect; on the % scale 0 is the no-effect control and ±100 the full control effect; nearly all actives have a fitted effect of over 50% in size
Shiga toxin inh – A qHTS for Small Molecule Inhibitors of Shiga Toxin. Vero cells, Shiga toxin protein synthesis inhibition reporter. actives 9.2% (n = 290,000). inhibition, % at 38.7 µM. AID 2315, 2010; in the data active means inhibition mostly above about 28%, no sharp cut-off; inactive means mostly below about 43%; further: 0% is about no effect
Pf growth 96h – Primary qHTS for delayed death inhibitors of the malarial parasite plastid, 96 hour incubation. actives 6.9% (n = 320,000). P. falciparum luciferase reporter growth, 96 h. Potency, µM (titrated, usually from 28.7 µM), without a hit: top-dose activity change, negative = inhibition, hits mostly inhibitors; further: potency means the concentration at half of the fitted maximal effect; on the % scale 0 is the no-effect control and ±100 the full control effect
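Parasite growth measured via integrated firefly luciferase reporter in P. falciparum. Infected erythrocytes at 2% hematocrit, 0.05% parasitemia final were treated 96 hours at 37 C under 5% CO2, and luminescence was read.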
Pf growth 48h – Primary qHTS for delayed death inhibitors of the malarial parasite plastid, 48 hour incubation; P. falciparum luciferase growth in erythrocytes, 48 h; Potency, µM (top dose mostly 28.7 µM), for inactives: at the highest dose activity change, negative = inhibition, most hits filed as inhibitors; actives 5.9% (n = 310,000); AID 504832, 2011; further: potency means the concentration at half of the fitted maximal effect; on the % scale 0 is the no-effect control and ±100 the full control effect
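In quantitative HTS format, infected erythrocytes bearing luciferase-reporter parasites were treated for a single generation at 37 C. Luminescence after adding detection reagent served as the growth measure.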
Cycloheximide cs – Cycloheximide Counterscreen for Small Molecule Inhibitors of Shiga Toxin. cell reporter, cycloheximide protein synthesis inhibition counterscreen. max response, %. actives 12% (n = 300,000); in the data active means max response mostly above about 13%, no sharp cut-off; inactive means mostly below about 14%; further: read at 38.3 µM for the half of the compounds with a filed dose; 0% is about no effect
Marburg entry inh – qHTS for inhibitors of binding or entry into cells for Marburg Virus; Marburg virus pseudotyped entry inhibition, cell reporter; Potency, µM (doses to about 37.8 µM), for inactives: at the top dose activity change, negative = inhibition, hits mostly inhibitors; actives 1.8% (n = 300,000); AID 540276, 2011; calls by dose curve; tested in HEK293 cells; further: potency means the concentration at half of the fitted maximal effect; on the % scale 0 is the no-effect control and ±100 the full control effect
Starred values were filed as active, the others as inactive; [ ] = remark or other dose. Shown are actives, neighbours in structure and some others; about 19% of the full set was active somewhere. Unless noted, the call rests on the fitted dose curve; in most records, active means well fitted inhibition curve with a large enough effect; inconclusive means small, poorly fitted or top-dose-only effect, or another doubt; inactive means no such curve, though single readings can be large or run the other way.

COc1ccc2nc(NC(=O)c3ccc(NS(=O)(=O)c4cccs4)cc3)sc2c1 was read as Lassa entry inh 0.4%, Shiga toxin inh 23.3, Pf growth 96h inconclusive, Pf growth 48h -3.9%, Cycloheximide cs 34.7* and Marburg entry inh inconclusive.
Screening Clc1ccc2c(c1)C(N1CCNCC1)Cc1ccccc1S2 (stereo not drawn) returned Lassa entry inh inconclusive, Shiga toxin inh -19.6, Pf growth 96h 13.1µM*, Pf growth 48h 10.4µM*, Cycloheximide cs -10.9 and Marburg entry inh inconclusive.
`COc1ccc2nc(NC(=O)Cc3cccs3)sc2c1` gave Lassa entry inh -1.9%, Shiga toxin inh 152.0*, Pf growth 48h 151.3%, Cycloheximide cs 51.1* and Marburg entry inh 3.6%.
`O=C(NCc1ccco1)c1cc2nc(-c3ccc4c(c3)OCO4)cc(C(F)(F)F)n2n1` gave Lassa entry inh -7.1%, Shiga toxin inh -7.4, Pf growth 96h inconclusive, Pf growth 48h inconclusive, Cycloheximide cs 0.4 and Marburg entry inh -3.3%.
For O=C(NCC1CCCO1)c1cc(-c2ccc(Cl)cc2Cl)on1 (stereo not drawn) the results were Lassa entry inh inconclusive, Shiga toxin inh 75.2*, Pf growth 96h 226.2%, Pf growth 48h 123.8%, Cycloheximide cs 51.6* and Marburg entry inh inconclusive.
CCCCc1ccc(NC(=O)C(C)CC)cc1 (stereo not drawn) was read as Lassa entry inh -10.5%[46.1 µM], Shiga toxin inh 50.5*, Pf growth 96h 6.7%, Pf growth 48h 43.4%, Cycloheximide cs 48.3* and Marburg entry inh 6.4%[46.1 µM].
Screening Cc1c(C)c2c(OCC(=O)N3CCC(C(=O)NCC(C)C)CC3)cc3c(c2oc1=O)CCC(C)(C)O3 returned Shiga toxin inh 33.3, Pf growth 96h -5.7%, Pf growth 48h inconclusive and Cycloheximide cs 1.8.
CC(C)NC(=O)c1ccccc1NC(=O)c1nsc2ccccc12 was read as Lassa entry inh -19.0%[46.1 µM].
`Cc1cc(C)n(CCCNC(=O)c2ccc(C)c(S(=O)(=O)N3CCOCC3)c2)n1` gave Lassa entry inh -6.8%, Pf growth 96h inconclusive, Pf growth 48h inconclusive and Marburg entry inh 4.0%.
`Cc1ccc2cccc(OCCCOc3ccccc3F)c2n1` gave Pf growth 96h 43.6%, Pf growth 48h 3.4% and Cycloheximide cs 25.0*.
For O=C(N/N=C/C(Br)=C/c1ccccc1)c1cccs1 the results were Lassa entry inh inconclusive, Shiga toxin inh 122.5*, Pf growth 96h 8.5%, Pf growth 48h 254.4%, Cycloheximide cs 63.1* and Marburg entry inh inconclusive.
`CCC1CN(C(=O)N2CCC(C(=O)NCc3ccc(C)o3)CC2)c2cc(C)ccc2O1` (stereo not drawn) gave Lassa entry inh inconclusive, Shiga toxin inh -5.6, Pf growth 96h 13.5%, Pf growth 48h inconclusive and Cycloheximide cs -4.6.
COCC1=NC2C(=O)N(C)C(=O)N(CC(C)C)C2=N1 (stereo not drawn) was read as Marburg entry inh 13.0%.
For CC(=O)c1ccc(NC(=O)CSc2ccc(-c3sc(C)nc3C)nn2)cc1 the results were Lassa entry inh -21.6%[46.1 µM], Shiga toxin inh 18.2, Pf growth 96h inconclusive, Pf growth 48h inconclusive, Cycloheximide cs 12.9* and Marburg entry inh -21.3%[46.1 µM].
For CC1CCN(CCCNC(=O)c2cc3sccc3n2C)CC1 the results were Lassa entry inh -15.3%, Shiga toxin inh -17.9, Pf growth 96h -2.9%, Pf growth 48h 8.4%, Cycloheximide cs -6.0 and Marburg entry inh inconclusive.
Screening COc1ccccc1N1CCN(Cc2ccccc2)CC1 returned Pf growth 96h -3.7%, Pf growth 48h inconclusive and Cycloheximide cs 2.9.
Screening N#Cc1c(-c2ccccc2)nc(SCC(=O)N2c3ccccc3Sc3ccccc32)[nH]c1=O returned Shiga toxin inh 1.2, Pf growth 96h 100.4%, Pf growth 48h -4.3% and Cycloheximide cs -1.8.
CCOC(=O)Cn1cnc(-c2ccc([N+](=O)[O-])cc2)c1 was read as Lassa entry inh inconclusive, Shiga toxin inh 74.9*, Pf growth 96h 4.8%, Pf growth 48h inconclusive, Cycloheximide cs 43.2* and Marburg entry inh 6.5%.
Screening COc1ccc(NC(=O)C2CCN(S(=O)(=O)c3ccc4c(c3)CC(C)N4C(C)=O)CC2)cc1OC (stereo not drawn) returned Shiga toxin inh -6.9, Pf growth 96h 18.0%, Pf growth 48h -15.5% and Cycloheximide cs -2.2.
For COc1ccc(N2C(=O)C3C(c4ccc(C(=O)O)cc4)NC(Cc4ccccc4)(C(=O)O)C3C2=O)c([N+](=O)[O-])c1 (stereo not drawn) the results were Lassa entry inh 1.0%, Shiga toxin inh -16.0, Pf growth 96h 2.94µM*, Pf growth 48h 12.4%, Cycloheximide cs 6.2 and Marburg entry inh 2.2%[46.1 µM].
Cc1ccc2nc(-c3ccc(NC(=O)CSCC(=O)O)cc3)sc2c1 was read as Shiga toxin inh 87.5*, Pf growth 96h 403.2%, Pf growth 48h 219.6% and Cycloheximide cs 54.9*.
Clc1ccccc1-c1csc(Nc2cccnc2)n1 was read as Lassa entry inh inconclusive, Shiga toxin inh 53.3*, Pf growth 96h -20.3%, Pf growth 48h inconclusive, Cycloheximide cs 26.5* and Marburg entry inh inconclusive.
`O=C(COc1coc(CN2CCc3ccccc3C2)cc1=O)Nc1cccc([N+](=O)[O-])c1` gave Lassa entry inh 22.4%, Pf growth 96h inconclusive, Pf growth 48h 11.7µM* and Marburg entry inh -8.4%.
Screening CN(C)CCCNc1ncnc2c1cnn2-c1ccccc1 returned Shiga toxin inh 71.7*, Pf growth 96h 12.9% and Cycloheximide cs 49.0*.
`COc1ccccc1C(CC(=O)Nc1ccc(Cl)cc1)c1ccc(OC(C)C)cc1` (stereo not drawn) gave Lassa entry inh -22.8%, Shiga toxin inh 2.6, Pf growth 96h inconclusive, Pf growth 48h 0.8%, Cycloheximide cs -4.7 and Marburg entry inh inconclusive.
`CCCCC(=O)N1CCCC(c2nc(-c3cccc(OC)c3)no2)C1` (stereo not drawn) gave Shiga toxin inh 82.5*, Pf growth 96h inconclusive, Pf growth 48h 32.8% and Cycloheximide cs 41.2*.
